Values joined by “and” are separate entries in the source; they are usually repeats but may differ in a detail not shown here. Equal entries are not always repeated. Screen size: about 16,000 compounds; about 2,600 (16%) were called active. Another 20% or so got no clear call; they are omitted. The call rests on the fitted dose curve; in most records, active means well fitted curve in the direction sought with a large enough effect; inconclusive means small, poorly fitted or top-dose-only effect, or effect the other way; inactive means no such curve, though single readings can be large or run the other way. These entries were drawn from the full list. Some structures have more than one record in an assay (separate samples or runs), and their calls can disagree.
Target: Cytochrome P450 2D6 (Homo sapiens) (UniProt P10635)
Assay: Cytochrome panel assay with activity outcomes
Settings: recombinant CYP, pro-luciferin dealkylation, luminescence, p450-cyp2d6; series mostly up to 57.1 µM; activity, negative = inhibition: at the top concentration
On the % scale 0 is the no-effect control and ±100 the full control effect.

Cytochrome P450 2D6 (Homo sapiens), sequence (P10635 whole entry, looked up): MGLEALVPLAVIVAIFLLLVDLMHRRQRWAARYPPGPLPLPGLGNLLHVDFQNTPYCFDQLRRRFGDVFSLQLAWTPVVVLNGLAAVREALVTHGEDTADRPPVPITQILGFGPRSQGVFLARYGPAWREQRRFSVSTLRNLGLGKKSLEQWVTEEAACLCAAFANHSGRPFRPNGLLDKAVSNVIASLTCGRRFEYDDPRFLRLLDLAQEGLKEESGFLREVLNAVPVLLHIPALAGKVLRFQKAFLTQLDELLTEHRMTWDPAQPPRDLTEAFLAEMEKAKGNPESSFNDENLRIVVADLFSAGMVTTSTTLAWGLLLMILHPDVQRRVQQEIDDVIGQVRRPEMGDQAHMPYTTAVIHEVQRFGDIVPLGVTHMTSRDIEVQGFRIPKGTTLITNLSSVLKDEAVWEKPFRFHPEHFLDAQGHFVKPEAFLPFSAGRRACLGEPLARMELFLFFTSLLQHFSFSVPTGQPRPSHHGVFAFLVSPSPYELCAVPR

Structure (SMILES) | activity, negative = inhibition | AC50
Cc1noc(C)c1-c1ccc2ncnc(N3CCN(C)CC3)c2c1 | -1.17% (inactive) | 
c1ccc2cc(NCNc3ccc4ccccc4c3)ccc2c1 |  | 1 µM (active)
Cn1ccnc1C[C@@](C)(O)c1ccccc1 | -12.1% [at 11.4 µM] (inactive) | 
Cc1nc(Sc2ccccc2)c(C#N)cc1-c1ccccc1 | -7.18% (inactive) | 
O=C(c1ccco1)N1CCC2(CC1)CCN(C(c1ccccc1)c1ccccc1)CC2 |  | 5.01 µM (active)
COC(=O)C/C=C\[C@@H](C)[C@@H](/C=N\O[C@@H](C)c1cn([C@H](CO)Cc2ccccc2)nn1)OC | 15.1% [at 11.4 µM] (inactive) and 6.44% [at 11.4 µM] (inactive) | 
NC(N)=NC(=O)Cc1c(Cl)cccc1Cl |  | inactive and 126 nM (active)
COC(=O)c1ccc(Oc2cc(C)nc(-n3nc(C)cc3C)n2)cc1 | -10.5% (inactive) | 
CCCCC(=O)Nc1sc2c(c1C(=O)OCC)CCC(C=O)=C2Cl | -29.2% (inactive) | 
C=CCc1cccc2cc(C(=O)N(CC)CC)c(=O)oc12 | -3.73% (inactive) | 
COc1ccc(C(=O)N/N=C/c2cccc3cccnc23)cc1 | -11.4% (inactive) | 
OC[C@@H]1O[C@@H](n2cnc3c(NC4CCCC4)ncnc32)[C@H](O)[C@H]1O | -1.52% (inactive) | 
COc1cccc(-c2nccc(NCc3cnc(C)cn3)n2)c1 | -11.9% (inactive) | 
O=C(CCCN1CCC(O)(c2ccc(Br)cc2)CC1)c1ccc(F)cc1 |  | 3.98 µM (active)
O=C(CN(Cc1ccccc1Cl)C(=O)c1ccc(CN2CCOCC2)o1)NCC1CCCO1 (centres undefined) |  | 7.08 µM (active)
CN(C)Cc1ccccc1-c1cc(N(C)Cc2ccco2)ncn1 |  | 7.94 µM (active)
COc1ccc(C(=O)NNC(=O)Cc2ccc(-c3ccccc3)cc2)cc1OC | -6.09% (inactive) | 
Cc1ccc(COn2c(-c3ccc(Cl)cc3)nc3ccc([N+](=O)[O-])cc32)cc1 | -20.1% (inactive) | 
CCCC/C=C/C(NC(=O)c1cccs1)c1ccccc1 (centres undefined) |  | inactive
O=c1[nH]c(=O)n([C@@H]2C[C@H](O)[C@H](CO)O2)cc1I | 3.14% [at 25.6 µM] (inactive) | 
Cc1cc(Cc2c(C)c(C)c(Cc3cc(C)cc(C(C)(C)C)c3O)c(C)c2C)c(O)c(C(C)(C)C)c1 | 12% [at 11.4 µM] (inactive) | 
CO[C@@H]1COC(=O)[C@@H](CCSC)NC(=O)C/C=C\[C@@H](C)COC(=O)[C@H](C)NC(=O)C/C=C\[C@H]1C | 6.23% [at 11.4 µM] (inactive) | 
CCNc1ncc2nc(-c3ccc(OC)cc3)c(=O)n(-c3ccc(OC)cc3)c2n1 | 6.13% (inactive) | 
Cc1nc(/N=C(\N)Nc2ccccc2)nc2ccccc12 | -12.1% (inactive) | 
CO[C@@]12C[C@@H](COC(=O)c3cncc(Br)c3)CN(C)[C@H]1Cc1cn(C)c3cccc2c13 |  | 39.8 nM (active) and 20 nM (active)

Structure (SMILES) | activity, negative = inhibition | AC50
Cc1nnc(SCc2nc(N)nc(Nc3ccccc3)n2)s1 | -19.5% (inactive) | 
CCOC(=O)c1cc(C#N)c(Oc2ccccc2OC)nc1-c1ccccc1 | 0.22% (inactive) | 
O=C1c2ccccc2C(=O)N1C[C@]1(C(=O)O)NCCS1(=O)=O | 7.33% [at 11.4 µM] (inactive) | 
O=C(Nc1cccc(Cl)c1)Nn1cnnc1 | 8.42% [at 11.4 µM] (inactive) | 
Cn1c(=S)c2[nH]c(SCc3cccnc3)nc2n(C)c1=O | 14% [at 11.4 µM] (inactive) | 
C=CCN(CC=C)CC(O)Cn1c2ccccc2c2ccccc21 (centres undefined) |  | 0.224 µM (active)
O=C(c1cnccn1)N1CCC2(CC1)CN(c1cccc(-c3ccccc3)c1)C2 | -1.37% (inactive) | 
CCCCN(C)CCCNC(=O)CCn1nc(-c2ccccc2)ccc1=O | -27% (inactive) | 
O=C(NCCc1ccccc1)C(=O)NCC1(c2ccccc2)CCCC1 | 22.4% (inactive) | 
O=C1[C@H]2[C@H]3[C@H](O)[C@H](O)C/C(=N/OCc4ccccc4)[C@H]3CC[C@@H]2C(=O)N1Cc1ccc2c(c1)OCO2 | -14.6% [at 11.4 µM] (inactive) | 
CCc1nnc(NC(=O)CSc2nc3cc4c(cc3cc2C)OCCO4)s1 | -3.67% (inactive) | 
CO[C@]1(C2=NCCN2)COc2ccccc2O1 |  | inactive and 794 nM (active)
COc1ccc2cc3[n+](cc2c1OC)CCc1cc2c(cc1-3)OCO2 |  | 2.51 µM (active)
COCCn1c(=O)c(-c2cc(F)cc(F)c2)nc2cnc(N3CCN(C)CC3)nc21 | -3.39% (inactive) | 
C[C@@H](C[C@H](N)C(=O)O)C(=O)O | 14.5% [at 11.4 µM] (inactive) | 
Cc1cnc(CNc2ncncc2-c2ccccc2C#N)cn1 | -2.44% (inactive) | 
O=C(CN1CCN(S(=O)(=O)c2ccccc2)CC1)NC(=O)NCc1ccccc1 | 30.7% (inactive) | 
COc1c(O[C@H]2O[C@@H](CO)[C@@H](O)[C@@H](O)[C@@H]2O)cc2c(c1OC)-c1ccc(SC)c(=O)cc1[C@H](NC(C)=O)CC2 | -2.73% [at 25.6 µM] (inactive) | 
CC(=O)OCC(=O)[C@]12OC(C)(C)O[C@@H]1C[C@H]1[C@H]3CC=C4C[C@@H](O)CC[C@]4(C)[C@H]3CC[C@]12C | 25.3% [at 11.4 µM] (inactive) | 
CCNc1ncc2nc(-c3cccs3)c(=O)n(Cc3cccs3)c2n1 | -19.8% (inactive) | 
COc1cc(C2C(C(=O)OCCC#N)=C(C)NC3=C2S(=O)(=O)c2ccccc23)cc(OC)c1OC (centres undefined) | -6.84% (inactive) | 
O=C(Nc1nnc(SCc2ccc(Cl)cc2)s1)c1ccco1 | -2.39% (inactive) | 
CO[C@H]1OC[C@@]2(C)[C@@H]3C4=C(CN2C(=O)OC(C)(C)C)[C@H](C)[C@H](CO)[C@H](CO)[C@H]4CC[C@H]13 | -0.655% (inactive) | 
CCCCn1c(=N)n(CC(=O)c2ccco2)c2ccccc21 |  | 0.708 µM (active)

Reference: PubChem BioAssay AID1851 (National Center for Advancing Translational Sciences (NCATS), 2009)
